RBX1-CUL1 inh – inhibitors of human ROC1-CUL1 ubiquitin ligase activity; 140,000 tested, 0.6% active; E3 ubiquitin-protein ligase RBX1 (Homo sapiens) + Cullin-1 (Homo sapiens), P62877+Q13616; inhibition, % at 10 µM; in vitro K48 di-Ub FRET, acceptor:donor ratio, 45 min; in the data active means inhibition above about 25%
Target sequence (P62877 whole entry, looked up): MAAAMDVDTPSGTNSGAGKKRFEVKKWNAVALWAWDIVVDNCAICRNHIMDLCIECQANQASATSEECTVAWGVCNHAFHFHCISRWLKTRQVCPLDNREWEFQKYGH
Target sequence (Q13616 whole entry, looked up): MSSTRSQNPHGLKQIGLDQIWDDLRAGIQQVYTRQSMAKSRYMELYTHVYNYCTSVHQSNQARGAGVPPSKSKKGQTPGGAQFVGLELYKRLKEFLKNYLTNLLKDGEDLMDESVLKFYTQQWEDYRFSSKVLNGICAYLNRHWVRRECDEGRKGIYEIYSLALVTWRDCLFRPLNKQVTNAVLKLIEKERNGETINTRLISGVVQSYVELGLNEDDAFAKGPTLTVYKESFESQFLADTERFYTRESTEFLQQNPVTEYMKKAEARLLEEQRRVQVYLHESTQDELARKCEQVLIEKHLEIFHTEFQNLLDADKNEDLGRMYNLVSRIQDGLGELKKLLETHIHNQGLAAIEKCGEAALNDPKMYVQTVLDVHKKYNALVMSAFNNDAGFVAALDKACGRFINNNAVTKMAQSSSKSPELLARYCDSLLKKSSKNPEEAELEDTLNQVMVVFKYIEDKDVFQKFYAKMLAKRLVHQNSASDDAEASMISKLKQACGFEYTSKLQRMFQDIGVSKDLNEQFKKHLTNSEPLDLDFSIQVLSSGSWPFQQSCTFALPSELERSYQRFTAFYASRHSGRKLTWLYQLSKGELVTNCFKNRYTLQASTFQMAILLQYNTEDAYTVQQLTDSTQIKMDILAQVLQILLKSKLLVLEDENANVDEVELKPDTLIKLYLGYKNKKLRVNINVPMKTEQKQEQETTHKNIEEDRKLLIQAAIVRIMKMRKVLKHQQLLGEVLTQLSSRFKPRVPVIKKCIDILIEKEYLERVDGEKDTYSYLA
The depositor's hits bear a star. This excerpt belongs to a sample that is enriched for hits.

SMILES	RBX1-CUL1 inh
Cc1c(C=C2C(=O)NC(=S)NC2=O)c2ccccc2n1CC(=O)NCc1ccco1	62*
O=C(Nc1ccccc1)Nc1ccc2nc(-c3cscn3)[nH]c2c1	9
O=C(Nc1ccc(F)cc1F)c1c(Cl)cccc1Cl	11
CC(/C=C1\SC(=S)N(NC(=O)c2cccc(O)c2)C1=O)=C\c1ccccc1	-5
N#CC1C(=N)Oc2cc(O)c(C=Nc3cccc(F)c3)cc2C1c1ccco1 (stereo not given)	48*
Cc1ccc(NC(=O)c2c(N)sc3c2CCC3)cc1	-3
O=C(CN1C(=O)S/C(=C/c2ccccc2Cl)C1=O)N1CCOCC1	9
COc1ccc(N2C(=O)/C(=C\c3ccc(O)c(Br)c3)SC2=S)cc1	42*
COc1cc(/C=C2\C(=O)N(c3ccc(S(N)(=O)=O)cc3)N=C2C)cc(OC)c1OC	32*
COC(=O)c1cc(NC(=O)Cc2cccs2)ccc1O	-6
O=C(NN1c2ccccc2CCc2ccccc21)c1ccccc1	-6
O=C(CCC(=O)Nc1ccc(Cl)cc1Cl)N/N=C/c1ccc(Br)s1	-4
c1ccc(COC2CCCN(c3nc4nonc4nc3N3CCCC3)C2)nc1 (stereo not given)	1
CCc1cccc(C)c1NC(=O)CCn1nc(C)c2c(C)n(-c3ccccc3)nc2c1=O	2
CCOc1ccc(/C=N/NC(=O)Cc2csc(Nc3cccc(C(F)(F)F)c3)n2)cc1OCC	-1
CN1CCC(Oc2ccc(Cl)cc2)CC1	2
Cc1ccc(N2NC(=O)/C(=C\c3ccc(N(C)C)c(Br)c3)C2=O)cc1Cl	2
Cc1cnc(CNC(=O)c2coc(COc3ccc(F)cc3Cl)n2)cn1	-7
O=C1Oc2ccccc2C(=O)C1C(c1cccc(O)c1)C1C(=O)Oc2ccccc2C1=O (stereo not given)	13
CCOc1cc(/C=C2\SC(=S)N(c3cccc(Cl)c3)C2=O)ccc1OCC(=O)O	33*
COc1cc(-c2c(F)c(F)c(F)c(F)c2F)nc(N)n1	35*
N#Cc1c2c(c(=O)n3c4ccccc4n(CC(=O)c4ccc(Cl)cc4)c13)CCCC2	0
Cc1ccc(N=C2S/C(=C\c3ccc(O)cc3)C(=O)N2c2ccc(C)cc2)cc1	-9
Cc1ccccc1SCC(=O)N/N=C/c1c(O)ccc2ccccc12	-4
C#CCOc1cc(Br)c(/C=C2/C(=O)N(c3cccc(C(=O)O)c3)N=C2c2ccccc2)cc1OC	90*
SMILES	RBX1-CUL1 inh
Cc1cc(/C=C2\C(=O)NC(=S)N(c3ccc(Cl)cc3)C2=O)c(C)n1-c1ccc(Cl)c(Cl)c1	-6
O=c1c(-c2cnn(-c3ccccc3)c2)c(C(F)(F)F)oc2c3c(ccc12)OCCO3	4
CCCCN(CCCC)CCCN1C(=O)C(=O)C(C(=O)C(C)(C)C)C1c1ccc(O)c(OC)c1 (stereo not given)	5
COC(=O)c1c(C)sc(-c2c(-c3cccc(Cl)c3)[nH]c3c2c(=O)[nH]c(=O)n3C)c1O	28*
Cc1ccc(-c2ccccc2)n1-c1cccc(C(=O)O)c1	-4
O=C(Nc1ccc(S(=O)(=O)NC2CCCCC2)cc1)Nc1cccc(Cl)c1	-15
COc1ccccc1/C=C/C(=O)C1C=C(Br)C=CC(=O)C1=O (stereo not given)	8
CCOc1ccc(-c2nc(SCC(=O)c3ccccc3)n[nH]2)cc1	-2
CCc1noc(C)c1C(=O)N1CCN(Cc2ccc(F)cc2)CC1	0
CCCN1C(=O)c2ccc(C(=O)Nc3ccc(Br)cc3C(=O)O)cc2C1=O	9
CC1=Nc2nnnn2C(c2ccc3c(c2)OCO3)C1C(=O)Nc1ccc(Cl)cc1 (stereo not given)	5
O=[N+]([O-])c1ccc2nc(-c3ccc(Br)cc3)cn2c1	5
O=C(CC(c1ccccc1)c1ccccc1F)N1CCC(N2CCOCC2)CC1 (stereo not given)	-3
O=C1C=CC(=O)c2c1c(-c1ccccc1)nn2-c1ccccc1	92*
O=C1NC(=S)N(c2ccccc2F)C(=O)/C1=C/c1cccn1-c1cccc(C(=O)O)c1	101*
CC(=O)NS(=O)(=O)c1ccc(-c2ccc(C=C3C(=O)NC(=S)NC3=O)o2)cc1	41*
CC(C)OC(=O)c1nccnc1C(=O)Nc1cccc(Cl)c1Cl	-1
CC(/C=C1\SC(=S)N(CC(=O)O)C1=O)=C\c1ccccc1	-3
CC(C)n1cc(C(=O)NCc2ccccc2)c(=O)c(C(=O)N2CCN(C/C=C/c3ccccc3)CC2)c1	4
C=CCOc1c(Br)cc(CNC(C)(C)C)cc1OCC	66*
COc1cc(/C=C2/C(=O)N(c3ccccc3)N=C2C)ccc1OCc1ccc(F)cc1	10
CCOC(=O)c1nn(-c2ccc3c(c2)OCCO3)cc1O	2
O=C1NC(=S)N(c2cccc(F)c2)C(=O)/C1=C/c1cccn1-c1cccc(C(F)(F)F)c1	7
O=C(c1ncn[nH]1)N1CCC2(CC1)c1ccccc1[C@@H](N1CCCCC1)[C@@H]2O	-7
CCCc1noc(CN2CCSCC2)n1	6
SMILES	RBX1-CUL1 inh
O=c1[nH]cc(I)cc1I	3
Nc1c(C(=O)c2ccccc2)sc2nc(-c3ccccc3)ccc12	-3
O=C(O)COc1ccc(/C=C2\SC(=S)N(c3cccc(Cl)c3)C2=O)cc1	4
CC(C)c1ccc(N(CC(=O)NCCSCc2ccc(Cl)cc2Cl)S(C)(=O)=O)cc1	2
CC1=NOC(=O)/C1=C/c1cccn1C	2
CCOC(=O)c1csc(CCNC(=O)CCC2(Cc3ccc(OC)cc3F)CCC(=O)N2)n1 (stereo not given)	4
Cc1nc(C2CCN(c3nc(N(C)C)nc4c3CCCC4)CC2)cc(=O)[nH]1	-10
CCc1ccc(S(=O)(=O)c2cnc(SCC(=O)Nc3ccc(OC)cc3OC)[nH]c2=O)cc1	4
Nc1cnc(Br)cc1Br	9
CC1=C(C#N)c2nc(N)c(C#N)c(C)c2/C1=C\c1ccc(F)cc1	-5
Cc1ccc(C2(C(F)(F)F)N=C3SC=C(c4ccc(Br)cc4)N3C(=O)N2)cc1 (stereo not given)	12
Cc1cc(/C=C2\C(=O)N(C)C(=S)N(c3ccccc3)C2=O)c(C)n1-c1cccc(C(=O)O)c1	28*
COC(=O)c1ccc(/C=c2\sc3n(c2=O)C(c2ccc(Cl)cc2Cl)C2=C(N=3)c3ccccc3CC2)cc1 (stereo not given)	-6
COCCn1c(CN(C)C2CCOC2)cnc1S(=O)(=O)CC1CCCCC1 (stereo not given)	-1
O=C1NC(=S)N=C1Cc1ccc(-c2cc(C(=O)O)ccc2Cl)o1	10
